Potency and affinity values are given separately.
Experiments:
Staphylococcus aureus = details: Concentration 32 ug.mL-1;; ASSAY_TEST Inhibition of Bacterial Growth; detection method Absorption (OD600); MEDIA CAMHB; plate type 384well; NBS; CORNING #3640; time 18 hr
Escherichia coli = details: Concentration 32 ug.mL-1;; ASSAY_TEST Inhibition of Bacterial Growth; detection method Absorption (OD600); MEDIA CAMHB; plate type 384well; NBS; CORNING #3640; time 18 hr

SMILES	Inhibition (Staphylococcus aureus) [%]	Inhibition (Escherichia coli) [%]
CCc1nnc2ccc(S(=O)(=O)N(Cc3cccc(OC)c3)c3ccc(F)cc3)cn12	-0.44	-12.34
CCOC(=O)c1ccccc1NC(=O)CSc1nc2ccccc2n2c(C(C)C)nnc12	6	-2.48
Cc1ccc(Oc2nccn3c(=O)n(CC(=O)Nc4ccc(Br)cc4)nc23)cc1	6.95	-5.29
CC(=O)c1cccc(NC(=O)CSc2nnc3ccc(C(=O)Nc4cccc(F)c4)cn23)c1	12.95	-3.3
Cc1ccc(C)c(CN(c2cccc(Cl)c2)S(=O)(=O)c2cccn3c(C)nnc23)c1	11.55	-2.76
Cc1nnc2c(=O)n(CC(=O)Nc3ccc(F)cc3)c3ccccc3n12	15.51	1.65
CCOc1ccccc1NC(=O)Cn1nc2c(N3CCN(c4ccccc4)CC3)nccn2c1=O	1.85	-3.13
O=C(Cn1nc2c3cc(-c4ccc(Cl)cc4)nn3ccn2c1=O)NCc1ccccc1	12.1	4.95
O=S(=O)(c1ccc2nncn2c1)N(Cc1ccc(Cl)cc1)c1ccc2c(c1)OCO2	11.62	-6.36
Cc1cc2nn(CC(=O)Nc3ccccc3C)c(=O)n2c(Nc2ccc(F)c(C)c2)n1	4.45	-4.23
CCOc1ccc(-n2ccn3c(SCC(=O)c4c(C)[nH]c5ccccc45)nnc3c2=O)cc1	-0.13	-15.25
COc1ccc(Cl)cc1NC(=O)Cn1nc2c3cc(-c4ccc(C)cc4)nn3ccn2c1=O	13.21	3.02

— ChEMBL document CHEMBL4513146, “CO-ADD screening of Karazin Kharkiv National University (Ukraine) compounds”
